According to PubChem BioAssay (NCI):
Compounds without any hit were thinned out: in the full panel of roughly 83,000, 20% have a hit.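 For each line, cells grew in 96-well plates with the test compound present at a single concentration for 48 hours.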 Unmarked numbers belong to inactive results. The source made the active and inactive calls. Rule for the calls: active = growth percent below 10; inactive = the rest.

Legend:
Assay in all cases: NCI-60 one-dose screen, 48 h (100 = growth as untreated, 0 = no growth, -100 = all killed)
Conditions in all cases: 10 µM unless noted
[1] = tested on: NCI-H23 lung
[2] = tested on: NCI-H322M lung
[3] = tested on: HOP-62 NSCLC
[4] = tested on: NCI-H460 lung
[5] = tested on: HOP-92 NSCLC
[6] = tested on: NCI-H522 lung
[7] = tested on: A549/ATCC NSCLC
[8] = tested on: 786-0 renal
[9] = tested on: COLO 205 colon

SMILES	growth [1]	growth [2]	growth [3]	growth [4]	growth [5]	growth [6]	growth [7]	growth [8]	growth [9]
O=C(/C=C/c1ccccc1)C(Br)C(Br)c1ccccc1 (stereo not given)	29.4%	100%	12.5%	89.8%	-18.9% (active)	-78.3% (active)	47.2%	-80.2% (active)	-74.2% (active)
Cc1c(C)c(C)c([N+](=O)[O-])c([N+](=O)[O-])c1C	107%	116%	103%	108%	69%	98.7%	93.4%	93.6%	115%
COc1cc(C2CC(c3ccc(Cl)cc3)=NN2C=O)ccc1OS(=O)(=O)c1ccc(C)cc1 (stereo not given)	83.5%		96.6%	91%	85.1%	82.7%	78.8%	88.4%	100%
OC(c1cc(-c2ccc(C(F)(F)F)cc2)nc(-c2ccc(C(F)(F)F)cc2)c1)C1CCCCN1 (stereo not given)	-60.2% (active)	-79.5% (active)	-86.9% (active)	-67.7% (active)	-81.9% (active)	-78.7% (active)	-84.4% (active)	-75.4% (active)	-79.6% (active)
